The panel holds about 83,000 compounds, 20% with a hit somewhere; the sample as a whole holds those more often.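 Single-concentration screen, 48 h exposure, 96-well plates. Endpoint: percent growth. Below 10 = active.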 A number with no mark means an inactive call. Active and inactive are the calls of the source.
Test system: RXF 393 renal
Test: NCI-60 one-dose screen, 48 h (100 = growth as untreated, 0 = no growth, -100 = all killed)
Conditions: 10 µM unless noted

SMILES | growth
N#CC1=C(N)Oc2c(c(N)nn2-c2ccccc2)C1c1ccc(Cl)cc1Cl (stereo not drawn) | 109%
C=C(C)[C@@H]1CC[C@]2(C=O)CC[C@]3(C)[C@H](CC[C@@H]4[C@@]5(C)C/C(=C/c6cccnc6)C(=O)C(C)(C)[C@@H]5CC[C@]43C)[C@@H]12 | 83.2%
C=C(C)[C@@H]1CC[C@]2(C(=O)N3CCN(CC)CC3)CC[C@]3(C)[C@H](CC[C@@H]4[C@@](C)(CCC(=O)N5CCN(CC)CC5)[C@H](C(=C)C)CC[C@]43C)[C@@H]12 | 48.8%
CCN1CCN(C(=O)[C@]23CCC(C)(C)C[C@H]2C2=CC[C@@H]4[C@@]5(C)CC/C(=N/O)C(C)(C)[C@@H]5CC[C@@]4(C)[C@]2(C)CC3)CC1 | 81.2%
N#CC1=C(N)Oc2c(sc3c(F)cccc23)C1c1ccc(Cl)cc1 (stereo not drawn) | 9.87% (active)
O=C1c2cccc3cccc(c23)C(=O)N1CC#Cc1ccc2c3c(cccc13)C(=O)N(CCN1CCNCC1)C2=O | 82.9%
C=C(C)[C@@H]1CC[C@]2(/C=N/Nc3ccncc3)CC[C@]3(C)[C@H](CC[C@@H]4[C@@]5(C)CCCNC(C)(C)[C@@H]5CC[C@]43C)[C@@H]12 | 96.3%
Cc1ccnc2c(OCc3ccccc3)cccc12 | 95.1%
C=CC(=O)N[C@H](Cc1ccc(-c2cc(Cl)cc(Cl)c2)cc1)[C@H](O)[C@@H](O)C(=O)O | 101%
C=COCCCCCCCCCCCCCCCCCC | 119%
COc1cc2ncnc(Nc3ccc(Oc4ccnc(C)c4)c(C)c3)c2cc1NC(=O)CC1CCSS1 (stereo not drawn) | 8.74% (active)
CN1CCN(c2nc(-c3csc(-c4cccs4)n3)cc3ccccc23)CC1 | 40.3%
O=C(O[C@@H]1Cc2c(O)cc(O)cc2O[C@@H]1c1cc(O)c(O)c(O)c1)c1cc(O)c2c(c1)OCO2 | 111%
C/C(Cc1ccc(Cl)cc1)=C(/c1ccc(Cl)cc1)c1ccc(OCCN2CCCC2)cc1 | 86.3%
Cc1cc(N(CCCNc2ccnc3cc(Cl)ccc23)Cc2ccco2)nc(N2CCOCC2)n1 | 71%
Cc1ccccc1-c1nc(C(Cl)Cl)nc2cc(-c3ccccc3)nn12 | 3.45% (active)
O=C1/C(=C\C(Cl)=C/c2ccc([N+](=O)[O-])cc2)SC(=S)N1CCc1ccc(O)cc1 | -72.5% (active)
Brc1ccc2c(c1)c(-c1nc(-c3c[nH]c4ncccc34)cs1)cn2CCCN1CCCCC1 | 23.6%
Cn1c(/C(C#N)=C/c2ccc3ccccc3c2)cc2ccccc21 | 41.1%

SMILES | growth
CN(CSc1ccc(Cl)cc1)c1ccc(CSc2ccc(Cl)cc2)cc1 | 68.7%
CCNCCCn1c2c(c3ccc([N+](=O)[O-])cc3c1=O)C(=O)c1cc(OC)cnc1-2 | -85.8% (active)
CC1(C)NC2=C(C(Nc3cccnc3)N1)C(c1ccc([N+](=O)[O-])cc1)C(C(=O)c1ccc(N=[N+]=[N-])cc1)O2 (stereo not drawn) | 112%
COc1ccc(C2C(C#N)=C(N)Oc3c2sc2c(F)cccc32)cc1 (stereo not drawn) | -8.26% (active)
COc1cc(-c2cc3ncccc3c3[nH]c(=O)c4cccnc4c23)cc(OC)c1OC | -3.08% (active)
CCCCC/C(=C\c1ccccc1)C1OC(C)C(C)O1 (stereo not drawn) | 102%
COc1ccc2c(c1)c(-c1nc(-c3c[nH]c4ncccc34)cs1)cn2CCNC(=O)OC(C)(C)C | 83.1%
COc1cc(/C=C/c2cc(/C=C/c3ccc(O)c(OC)c3)n(-c3ccccc3)c(=O)n2)ccc1O | 68.3%
CCN1CCN(C(=O)[C@]23CC[C@@H](C)[C@H](C)[C@H]2C2=CC[C@@H]4[C@@]5(C)C/C(=C/c6cccc(OC)c6OC)C(=O)C(C)(C)[C@@H]5CC[C@@]4(C)[C@]2(C)CC3)CC1 | 30.2%
COc1cc2c(cc1-c1c(C)noc1C)ncc1nc(C3CCCCC3)n([C@@H](C)COC(F)F)c12 | 52.2%
CC(=O)OC[C@]12CC[C@@H](/C(C)=N/O)[C@@H]1[C@H]1CC[C@@H]3[C@@]4(C)CCCNC(C)(C)[C@@H]4CC[C@@]3(C)[C@]1(C)CC2 | 71.2%
Brc1cnc2[nH]cc(-c3nnc(-c4ccccc4)o3)c2c1 | 26.8%
COc1ccc2[nH]c(-c3ccc(Cl)cc3)cc(=O)c2c1 | 111%
CCN1CCN(C(=O)[C@]23CCC(C)(C)C[C@@H]2C2=CC[C@@H]4[C@@]5(C)C/C(=C/c6ccncc6)C(=O)C(C)(C)[C@@H]5CC[C@@]4(C)[C@]2(C)CC3)CC1 | -93.3% (active)
COc1ccc(/C=C(\C#N)c2cc3ccccc3n2S(C)(=O)=O)cc1 | 78.1%
Cc1ccc(S(=O)(=O)Nc2ccc(-c3cc(-c4cccc(F)c4)c(C#N)c(=O)[nH]3)cc2)cc1 | 83.1%
N#CC1=C(N)Oc2c(c(N)nn2-c2ccccc2)C1c1ccc(Cl)cc1 (stereo not drawn) | 93.8%
C=C(C)[C@@H]1CC[C@]2(CN)CC[C@]3(C)[C@H](CC[C@@H]4[C@@]5(C)CCC(=O)NC(C)(C)[C@@H]5CC[C@]43C)[C@@H]12 | 59%
CC1(C)[C@@H](O)CC[C@]2(C)[C@H]3CC[C@@H]4[C@H]5[C@H](C(=O)/C=C/c6ccc(C(F)(F)F)cc6)CC[C@]5(CO)CC[C@@]4(C)[C@]3(C)CC[C@@H]12 | 32.3%

Source: PubChem BioAssay (NCI)
